Reference: PubChem BioAssay (NCI)
Compounds without any hit were thinned out: in the full panel of roughly 79,000, 15% have a hit. The source made the active and inactive calls. Rule as the data show it: active = growth inhibition above about 70%; inactive = the rest.

Legend:
[1] = NCI Yeast Anticancer Drug Screen. Data for the rad50 strain (AID 155);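 also: 0% = growth of vehicle-only cultures of the same strain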; conditions: S. cerevisiae rad50 strain growth inhibition, hits give high values
In short: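 Yeast carrying a defined DNA repair defect were exposed to test compounds, and growth was compared with vehicle-treated controls to give percent inhibition.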

[2] = NCI Yeast Anticancer Drug Screen. Data for the mec2-1 strain (AID 157); conditions: S. cerevisiae mec2-1 strain, hits give high values
In short: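 Growth inhibition is read against vehicle-treated controls after compound exposure of the mec2-1 yeast strain, which is defective in DNA damage repair or cell cycle control.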

[3] = NCI Yeast Anticancer Drug Screen. Data for the sgs1 mgt1 strain (AID 161);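 also: 0% = growth of cultures given vehicle only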; conditions: S. cerevisiae sgs1 mgt1 strain, hits give high values
In short: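 Compounds are added to genetically altered yeast, and growth is compared with cultures given vehicle alone to give percent inhibition.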

[4] = NCI Yeast Anticancer Drug Screen. Data for the cln2 rad14 strain (AID 165);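 also: 0% = growth equal to vehicle treated cultures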; conditions: S. cerevisiae cln2 rad14 strain, hits give high values
In short: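 Growth inhibition, relative to vehicle-treated controls, is the read-out. The test organism is a yeast strain with defined genetic alterations, cln2 rad14.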

[5] = NCI Yeast Anticancer Drug Screen. Data for the bub3 strain (AID 167); conditions: S. cerevisiae bub3 mutant strain, hits give high values
In short: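 Compounds were applied to a genetically altered yeast strain carrying a cell-cycle control defect. Growth inhibition was scored against vehicle-treated controls.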

[6] = NCI Yeast Anticancer Drug Screen. Data for the mlh1 rad18 strain (AID 175); conditions: S. cerevisiae mlh1 rad18 strain growth inhibition, hits give high values
In short: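 Cells of a genetically altered yeast strain, deficient in DNA damage repair, were treated with compound. Their growth was then compared with that of vehicle-treated cultures to give inhibition.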

[7] = at 5.0 µM (retest, dose inferred, filed as 0.5)
[8] = at 50.0 µM (retest, dose inferred, filed as 5.0)

SMILES | growth inhibition [1, 7] | growth inhibition [1, 8] | growth inhibition ([1]; at 50.0 µM) | growth inhibition [2, 7] | growth inhibition [2, 8] | growth inhibition ([2]; at 50.0 µM) | growth inhibition [3, 7] | growth inhibition [3, 8] | growth inhibition ([3]; at 50.0 µM) | growth inhibition [4, 7] | growth inhibition [4, 8] | growth inhibition ([4]; at 50.0 µM) | growth inhibition [5, 7] | growth inhibition [5, 8] | growth inhibition ([5]; at 50.0 µM) | growth inhibition [6, 7] | growth inhibition [6, 8] | growth inhibition ([6]; at 50.0 µM)
CCCC(=O)Oc1ccc(-c2ccccc2)cc1Br | 2% (inactive) | 83% (active) | 96.5% (active) | 2% (inactive) | 86% (active) | 91.5% (active) | 4% (inactive) | 81% (active) | 94.5% (active) | 6% (inactive) | 84% (active) | 86.7% (active) | 18% (inactive) | 77% (active) | 91.1% (active) | -1% (inactive) | 73% (active) | 95.9% (active)
Nc1ccc2c(c1)CN1C(=O)c3ccccc3C1=N2 | 24% (inactive) | 54% (inactive) | 67.3% (inactive) | 8% (inactive) | 22% (inactive) | 34.6% (inactive) | -3% (inactive) | 12% (inactive) | 5.55% (inactive) | 23% (inactive) | 18% (inactive) | 36.6% (inactive) | 3% (inactive) | 19% (inactive) | 22.4% (inactive) | 11% (inactive) | 19% (inactive) | 46% (inactive)
Cc1cccc(NC(=O)CCc2ccc(Cl)cc2)n1 | 2% (inactive) | 1% (inactive) | 6.3% (inactive) | -17% (inactive) | -6% (inactive) | 2.55% (inactive) | 2% (inactive) | 13% (inactive) | 0.2% (inactive) | -6% (inactive) | -15% (inactive) | 41.8% (inactive) | -1% (inactive) | 0% (inactive) | 9.9% (inactive) | 8% (inactive) | -7% (inactive) | -2.8% (inactive)
O=C1C(=O)C2CC3(CC1N2Cc1ccccc1)OCCO3 | 11% (inactive) | 95% (active) | 98% (active) | -28% (inactive) | 79% (active) | 96.5% (active) | 36% (inactive) | 93% (active) | 96.9% (active) | 5% (inactive) | 43% (inactive) | 95.2% (active) | -10% (inactive) | 78% (active) | 86.5% (active) | 34% (inactive) | 94% (active) | 95.5% (active)
CCC(CO)Nc1nc2ccc(Br)cc2c2ccccc12 (centres undefined) | 15% (inactive) | 82% (active) | 76% (active) | 4% (inactive) | 59% (inactive) | 49.5% (inactive) | 5% (inactive) | 95% (active) | 86% (active) | 0% (inactive) | 56% (inactive) | 66% (inactive) | 2% (inactive) | 84% (active) | 63.6% (inactive) | 8% (inactive) | 96% (active) | 93.9% (active)
Oc1ccccc1C(Sc1nc2ccccc2s1)Sc1nc2ccccc2s1 | 4% (inactive) | 97% (active) | 97.3% (active) | 16% (inactive) | 97% (active) | 95.8% (active) | 19% (inactive) | 97% (active) | 97.2% (active) | -1% (inactive) | 93% (active) | 72% (active) | -3% (inactive) | 97% (active) | 91% (active) | 3% (inactive) | 98% (active) | 90% (active)
O=C(O)CSc1nnc2c3ccccc3c3ccccc3c2n1 | -14% (inactive) | 70% (active) | 48% (inactive) | 6% (inactive) | 46% (inactive) | 30.1% (inactive) | -2% (inactive) | 55% (inactive) | 7.8% (inactive) | -33% (inactive) | 65% (inactive) | 47.7% (inactive) | 17% (inactive) | 53% (inactive) | 54.9% (inactive) | 9% (inactive) | 71% (active) | 47.1% (inactive)
Fc1ccc2[nH]ccc2c1 | 9% (inactive) | 41% (inactive) | 55.5% (inactive) | -22% (inactive) | 13% (inactive) | 28.8% (inactive) | 5% (inactive) | 19% (inactive) | 60.6% (inactive) | 9% (inactive) | 47% (inactive) | 34.4% (inactive) | 2% (inactive) | 62% (inactive) | 62.3% (inactive) | -19% (inactive) | 44% (inactive) | 49.3% (inactive)
Nc1nccc2c1ncn2C1C=C(CO)C(O)C1O (centres undefined) | 15% (inactive) | 67% (inactive) | 38.5% (inactive) | 3% (inactive) | 90% (active) | 45.4% (inactive) | 6% (inactive) | 80% (active) | 54.5% (inactive) | 0% (inactive) | 26% (inactive) | 57.5% (inactive) | 21% (inactive) | 94% (active) | 57.1% (inactive) | 18% (inactive) | 89% (active) | -8.5% (inactive)
N#C/C(=C1C=C/C(=N/O)C=C/1Cl)c1ccccc1 | -3% (inactive) | -7% (inactive) | 21.7% (inactive) | -7% (inactive) | 4% (inactive) | 24.3% (inactive) | 4% (inactive) | 36% (inactive) | 51.9% (inactive) | -15% (inactive) | 6% (inactive) | 69.5% (inactive) | 5% (inactive) | 18% (inactive) | 28.1% (inactive) | -11% (inactive) | 10% (inactive) | 26.4% (inactive)
Clc1ccccc1CCc1cc(-c2ccccc2)n[nH]1 | -14% (inactive) | 97% (active) | 96.8% (active) | -26% (inactive) | 98% (active) | 94.7% (active) | -6% (inactive) | 97% (active) | 95.6% (active) | -13% (inactive) | 97% (active) | 88.9% (active) | 16% (inactive) | 97% (active) | 93.2% (active) | -4% (inactive) | 97% (active) | 97.7% (active)
N#CCc1nc(Cl)cc(Cl)n1 | 2% (inactive) | 29% (inactive) | 31.9% (inactive) | 12% (inactive) | 59% (inactive) | 81.6% (active) | 2% (inactive) | 24% (inactive) | 19.8% (inactive) | 4% (inactive) | 12% (inactive) | 9.7% (inactive) | -4% (inactive) | 2% (inactive) | 5.05% (inactive) | 3% (inactive) | 27% (inactive) | 15.9% (inactive)
COc1ccc(C=O)cc1C[P+](c1ccccc1)(c1ccccc1)c1ccccc1 | 46% (inactive) | 97% (active) | 98% (active) | 38% (inactive) | 99% (active) | 97.6% (active) | 51% (inactive) | 99% (active) | 98.4% (active) | 13% (inactive) | 94% (active) | 98.3% (active) | 54% (inactive) | 98% (active) | 97.5% (active) | 39% (inactive) | 94% (active) | 97.9% (active)
BrCc1ccc2ccc3ccc(CBr)nc3c2n1 | 2% (inactive) | 83% (active) | 69.7% (inactive) | 11% (inactive) | 91% (active) | 43.5% (inactive) | 11% (inactive) | 95% (active) | 63.9% (inactive) | -12% (inactive) | 89% (active) | 24.8% (inactive) | -4% (inactive) | 94% (active) | 45% (inactive) | 8% (inactive) | 95% (active) | 64.8% (inactive)
CCCCCCCCCCn1cc[nH]c1=S | 47% (inactive) | 99% (active) | 99% (active) | 47% (inactive) | 99% (active) | 99.2% (active) | 72% (active) | 99% (active) | 99.3% (active) | 18% (inactive) | 99% (active) | 98.8% (active) | 72% (active) | 99% (active) | 99.2% (active) | 59% (inactive) | 98% (active) | 99.3% (active)
COc1ccc(C(=O)C(c2ccc(OC)cc2)C2(O)C(=O)Nc3c(C)cc(Cl)cc32)cc1 (centres undefined) | 21% (inactive) | 21% (inactive) | -25.1% (inactive) | -15% (inactive) | -15% (inactive) | 89% (active) | -9% (inactive) | -9% (inactive) | 87.8% (active) | 3% (inactive) | 3% (inactive) | 69.7% (inactive) | -3% (inactive) | -3% (inactive) | 89.8% (active) | -2% (inactive) | -2% (inactive) | 38.7% (inactive)
COc1ccc2c(c1)[n+]([O-])c(S(=O)(=O)c1ccc(C)cc1)c(N)[n+]2[O-] | 4% (inactive) | 80% (active) | 99.2% (active) | 18% (inactive) | 80% (active) | 98.8% (active) | 35% (inactive) | 96% (active) | 96% (active) | 16% (inactive) | 66% (inactive) | 99% (active) | 50% (inactive) | 96% (active) | 99% (active) | 36% (inactive) | 95% (active) | 99% (active)
O=C(/C=C/c1ccccc1)CCN1CCN(CCC(=O)/C=C/c2ccccc2)CC1 | 36% (inactive) | 100% (active) | 99.2% (active) | 56% (inactive) | 100% (active) | 99.5% (active) | 40% (inactive) | 57% (inactive) | 99.4% (active) | 88% (active) | 100% (active) | 99.4% (active) | 36% (inactive) | 99% (active) | 99.4% (active) | 78% (active) | 100% (active) | 99.5% (active)
